This is an account of results in PubChem BioAssay.

Molecules are shown by their SMILES. Active and inactive are the calls of the source.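 How the source made its calls, unless noted: active means NADPH fluorescence slope more negative than the mean of all samples by about 3 SD, 99.7% confidence; inactive means the rest.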

A short description of test [1]: inhibitors of TNFa-induced NFkB p65 translocation, primary screen, imaging, HUVEC, MLSMR starter and 10KST1 sets (AID 438;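 active means inhibition above 20% together with a positive visual image hit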;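 further: compound added about 3h40 before a 20 min TNFalpha stimulation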;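 on inhibition: signal is the nuclear over cytoplasmic p65 intensity ratio per well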). The conditions noted are these: HUVEC TNFa-induced p65 nuclear translocation; cell count: measured here: nuclei count (cytotoxicity indicator), at 2.08 µM unless noted; inhibition: at 2 µM, stronger effect = higher value unless noted.
Test [2] is described as follows: inhibitors of mutant huntingtin aggregation, primary screen, imaging, exon1htt(103Q)mCFP cells, high-content imaging (AID 483;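 active means visual image review flags a hit and inhibition of aggregation exceeds 20%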;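 further: compound exposure lasted 3 days before fixation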;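 on nuclei count: percent of the per-plate median nuclei count of sample wells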). The conditions noted are these: exon1htt(103Q)mCFP cell line, aggregate imaging, at 2 µM; inhibition of aggregation: stronger effect = higher value; nuclei count: measured here: cell count, toxicity.
A short description of test [3]: inhibitors of E-selectin induction by TNFa, primary screen, imaging, HUVEC, immunofluorescence, MLSMR starter and 10KST1 sets (AID 487;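 active means visually confirmed hit in the image check and inhibition above 20%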;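 on inhibition: signal is fraction of cell area covered by stained E-selectin grains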;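 on nuclei count: 100% = median nuclei count of all wells on the same plate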). To be noted: HUVEC TNFalpha-induced E-selectin immunofluorescence imaging, at 2 µM; inhibition: stronger effect = higher value; nuclei count: measured here: cell number, toxicity.
Test [4] in a line: DUSP6 inhibitors restoring Erk phosphorylation by chemical complementation, primary imaging in DUSP6-transfected HeLa (AID 609;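 active means compounds giving at least 50% inhibition in the cell-based MKP-3 phosphatase rescue imaging test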;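 on inhibition: phospho-Erk level distribution per well compared with pooled transfected vehicle control wells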). To be noted: HeLa MKP-3 transfected, phospho-Erk imaging KS statistic, at 10 µM.
Test [5] concerns the target Dual specificity protein phosphatase 6 (Homo sapiens) (UniProt Q16828). Described as above. To be noted: HeLa MKP-3 transfected, phospho-Erk imaging KS statistic, at 10 µM, stronger effect = higher value.
Test [6] has as its target Voltage-gated potassium channel subunit beta-2 (Rattus norvegicus) (UniProt P62483). The test is described as follows: KvBeta enzyme negative modulators, primary screen, biochemical, NADPH fluorescence (AID 622;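 active means fluorescence slope higher than the sample average by over 3 SD, cut at about -0.22 in these data, passing the limit was not always enough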;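 further: slope of raw intensity against log time taken from 70 to 1610 s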). The conditions noted are these: recombinant KvBeta, 4-cyanobenzaldehyde reduction, at 10 µM, stronger effect = higher value.
The target is the same in test [7]. The test is described as follows: KvBeta positive modulators, primary screen, biochemical, NADPH fluorescence (AID 623).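 Further: fluorescence intensity change per second fitted from 20 to 320 s.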 To be noted: Recombinant KvBeta, NADPH fluorescence decrease slope, 10 min; at 10 µM; stronger effect = lower value.
Test [8] deals with Muscarinic acetylcholine receptor M4 (Homo sapiens) (UniProt P08173). The test is described as follows: compounds altering M4/GIRK thallium flux, either direction, primary screen, M4 allosteric agonist project, cell-based, HEK293 M4/GIRK, BTC-AM (AID 625;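 active means fluorescence slope after compound addition differing from the mean of all tested samples at 99.7% confidence, mostly higher but some lower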;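 further: thallium influx through GIRK channels coupled to M4 in HEK293 cells with BTC-AM dye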). To be noted: at 10 µM, actives lie on both sides.
Muscarinic acetylcholine receptor M4 (Homo sapiens), sequence (P08173 whole entry, looked up): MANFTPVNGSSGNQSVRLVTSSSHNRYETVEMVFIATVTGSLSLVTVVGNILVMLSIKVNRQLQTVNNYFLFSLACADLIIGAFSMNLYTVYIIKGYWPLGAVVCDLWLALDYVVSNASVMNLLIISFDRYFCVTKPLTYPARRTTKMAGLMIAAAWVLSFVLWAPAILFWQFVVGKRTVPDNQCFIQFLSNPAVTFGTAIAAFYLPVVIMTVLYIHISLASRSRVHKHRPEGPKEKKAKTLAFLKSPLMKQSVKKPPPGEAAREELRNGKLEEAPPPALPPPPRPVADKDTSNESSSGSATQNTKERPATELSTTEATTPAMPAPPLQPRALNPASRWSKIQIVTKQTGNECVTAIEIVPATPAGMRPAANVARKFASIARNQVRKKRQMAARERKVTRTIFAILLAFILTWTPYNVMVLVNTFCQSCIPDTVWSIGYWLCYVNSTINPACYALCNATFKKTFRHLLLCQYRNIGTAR
The nature of test [9]: inhibitors of larval lipid processing in zebrafish, primary screen, whole organism, PED6 fluorescence, gall bladder and intestine (AID 686;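 active means a full or partial loss of lipid-probe fluorescence in the fish gall bladder, intestine or both, judged by eye; inactive means no fluorescence loss, or compound toxic to the fish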;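 further: larvae 5 to 7 days old with five fish per well; signal comes from phospholipase A2 cleavage of quenched PED6 carried via bile; overnight exposure to compound and PED6 before scoring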). The conditions noted are these: Zebrafish larvae PED6 lipid processing, fluorescence scoring.
Test [10] in a line: inhibitors of Chlamydomonas gravitaxis, primary screen, whole organism, Chlamydomonas reinhardtii, WT vs cilia-less mutant, absorbance, 96-well (AID 463189;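 active means inhibition at or above 50% relative to wild type and mutant plate controls; inactive means inhibition below 50%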;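 further: 0% = wild type cc124 cells in DMSO and 100% = ciliumless bld1 mutant cells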). To be noted: OD600 absorbance, 2 days, at 10 µM, stronger effect = higher value.
Test [11] in a line: inhibitors of Sendai virus-induced IRF3 signaling, primary screen, TLR/RLR signaling modifier project, cell-based, Sendai virus stimulus, luciferase, 10K MLSCN set (AID 602276;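 active means inhibition at or above 50% at 10 µM; inactive means inhibition below 50%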;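 further: firefly luciferase from ISG56 promoter only with Renilla not read in this screen; 0% = Sendai virus plus DMSO and 100% = medium plus DMSO without virus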). To be noted: HEK293 RL24 IRF3 luciferase reporter, at 10 µM, stronger effect = higher value. (In a reporter assay the amount or activity of a reporter protein is the signal.)
Test [12] is described as follows: inhibitors of poly I:C-induced TLR3 signaling, primary screen, cell-based, poly I:C stimulus, luciferase, 10K MLSCN set (AID 602277;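 active means inhibition of the reporter signal at or above 50%; inactive means inhibition below 50%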). To be noted: HEK293-TLR3 RL24 IRF3 luciferase reporter, at 10 µM, stronger effect = higher value.
Test [13] has as its target Alpha-2C adrenergic receptor (Homo sapiens) (UniProt P18825). The test can be described thus: modulators of alpha2C/GIRK thallium flux, primary screen, cell-based, HEK293 alpha2C/GIRK1/2 (AID 624;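 active means fluorescence slope after compound addition differing from the mean of all screened samples at 99.7% confidence, in either direction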;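 further: slope of fluorescence ratio to pre-addition baseline per second over 15 to 24 s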). To be noted: thallium flux BTC fluorescence, at 10 µM, actives lie on both sides.
Where [14] appears, read: measured here: cell density z-score.
Where [15] appears, read: measured here: nuclear c-Myc green intensity z-score.
Where [16] appears, read: measured here: nuclear pErk red intensity z-score, stronger effect = higher value.

Dual specificity protein phosphatase 6 (Homo sapiens), sequence (Q16828 whole entry, looked up): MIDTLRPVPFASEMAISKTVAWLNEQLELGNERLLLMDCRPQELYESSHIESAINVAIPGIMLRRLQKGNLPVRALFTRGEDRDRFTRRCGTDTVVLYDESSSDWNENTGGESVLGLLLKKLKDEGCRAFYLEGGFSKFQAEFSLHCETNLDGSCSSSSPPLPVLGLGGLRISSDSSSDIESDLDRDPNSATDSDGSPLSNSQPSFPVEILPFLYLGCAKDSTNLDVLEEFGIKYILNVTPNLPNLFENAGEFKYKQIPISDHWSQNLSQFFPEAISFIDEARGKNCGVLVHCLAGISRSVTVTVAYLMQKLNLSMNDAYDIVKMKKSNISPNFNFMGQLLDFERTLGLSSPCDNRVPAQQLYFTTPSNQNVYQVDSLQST
Alpha-2C adrenergic receptor (Homo sapiens), sequence (P18825 whole entry, looked up): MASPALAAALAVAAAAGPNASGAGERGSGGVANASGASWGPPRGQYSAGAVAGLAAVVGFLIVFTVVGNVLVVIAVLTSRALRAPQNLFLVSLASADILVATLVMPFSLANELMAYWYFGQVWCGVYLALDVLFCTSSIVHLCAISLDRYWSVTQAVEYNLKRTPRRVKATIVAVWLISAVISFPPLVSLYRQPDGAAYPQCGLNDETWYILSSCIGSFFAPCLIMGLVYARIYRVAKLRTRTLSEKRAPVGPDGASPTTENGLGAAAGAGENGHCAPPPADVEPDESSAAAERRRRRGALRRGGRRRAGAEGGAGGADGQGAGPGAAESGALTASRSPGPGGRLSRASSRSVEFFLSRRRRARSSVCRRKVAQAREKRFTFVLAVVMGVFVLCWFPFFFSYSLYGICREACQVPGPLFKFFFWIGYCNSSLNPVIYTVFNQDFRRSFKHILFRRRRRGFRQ
Voltage-gated potassium channel subunit beta-2 (Rattus norvegicus), sequence (P62483 whole entry, looked up): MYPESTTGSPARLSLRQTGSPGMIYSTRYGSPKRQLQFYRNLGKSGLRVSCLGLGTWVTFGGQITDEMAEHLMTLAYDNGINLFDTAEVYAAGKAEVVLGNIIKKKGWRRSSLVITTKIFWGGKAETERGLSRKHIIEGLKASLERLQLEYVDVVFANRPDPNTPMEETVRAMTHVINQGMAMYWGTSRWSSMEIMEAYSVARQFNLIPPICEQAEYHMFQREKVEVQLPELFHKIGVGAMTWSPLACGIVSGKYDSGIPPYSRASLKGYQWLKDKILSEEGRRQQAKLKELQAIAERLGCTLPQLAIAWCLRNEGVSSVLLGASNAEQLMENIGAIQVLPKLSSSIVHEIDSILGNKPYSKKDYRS

The term inhibition denotes the relative decrease from the control value, in per cent. As for `Cc1ccc(C)c(C2(O)CC(C)N(C)CC2C)c1` (stereo not given), the cell count in test [1] was 530. Also, the inhibition was 1.6% (inactive) in test [1]; -53.3% (inactive) in test [3]; 5.35% (inactive) in test [5]; -6.61% (inactive) in test [10]; -14.7% (inactive) in [11]; 94.6% (active) in test [12]. The inhibition of aggregation in [2] was -5.5% (inactive). For the same molecule, the nuclei count worked out at 99.7% in [2] and 111% in [3]. The z-score is -0.226 in test [4] (setting [14]), 0.594 in [4] (setting [15]) and -0.947 in [4] (setting [16]). Besides, the fluorescence slope in test [6] was -0.458 (inactive); in test [8], 0.00518 (inactive). The NADPH fluorescence slope in test [7] is -4.2e-05 (inactive). Also, the call in test [9] was inactive.

`CN1C(=O)CN=C(c2ccc(Cl)cc2)c2cc(Cl)ccc21` registered a cell count in [1] of 702. The inhibition in test [1] was -2.8% (inactive); in [3], -88.1% (inactive); in test [5], -6.41% (inactive); in test [10], -0.225% (inactive); in [11], 0.552% (inactive); in test [12] it was 32% (inactive). The inhibition of aggregation in [2] is -25.6% (inactive). The values for the nuclei count in test [2] and in [3] were 108% and 128%, respectively. Further, the z-score in [4] (setting [14]) was 0.107; in test [4] (setting [15]), -0.617; in [4] (setting [16]) it was 0.523. Further, the fluorescence slope in test [6] is -0.442 (inactive). Besides, in [7], the NADPH fluorescence slope was -4.1e-05 (inactive). Further, the slope in test [13] was 0.00345 (inactive). In addition, the outcome in [9] is “inactive; toxic”.

In [1], `CN(C)[C@@H]1C(=O)C(C(N)=O)=C(O)[C@@]2(O)C(=O)C3=C(O)c4c(O)cccc4[C@@](C)(O)[C@H]3C[C@@H]12` came in with a cell count of 668. Also, the inhibition in test [1] is 5.4% (inactive); in [3], -85.3% (inactive); in test [5] it was 21.2% (inactive); in test [10], 22.3% (inactive); in [11] it was 10.4% (inactive); in [12], 33.9% (inactive). Moreover, the inhibition of aggregation in [2] was 72.1% (active). Moreover, the figures for the nuclei count in [2] and in test [3] were 99.1% and 113%, respectively. Further, the results for the z-score in test [4] (setting [14]), in test [4] (setting [15]) and in [4] (setting [16]) were -0.618, -0.0358 and -1.49, respectively. Also, in [6], the fluorescence slope was -0.433 (inactive). In addition, the NADPH fluorescence slope in test [7] is -5.8e-05 (inactive). Further, the slope in [13] was 0.00553 (inactive). Besides, the result in test [9] was inactive.

For `NCCc1ccc(O)cc1`, the cell count in test [1] was found to be 431. Also, the inhibition in test [1] was 6% (inactive); in test [3], 22.3% (inactive); in test [10] it was 7.08% (inactive); in [11], 12.8% (inactive); in [12], 19% (inactive). For the same molecule, the inhibition of aggregation in test [2] was 11.4% (inactive). Besides, the values for the nuclei count in test [2] and in [3] were 95.7% and 92.7%, respectively. Moreover, the fluorescence slope in [6] is -0.573 (inactive); in test [8], 0.00467 (inactive). Also, the NADPH fluorescence slope in [7] was -7e-05 (inactive).

As for `CN(C)[C@@H]1C(=O)C(C(N)=O)=C(O)[C@@]2(O)C(=O)C3=C(O)c4c(O)ccc(Cl)c4[C@@](C)(O)C3C[C@@H]12` (stereo not given in full), in test [1], the cell count amounted to 634. In addition, the inhibition in test [1] is -1.6% (inactive); in test [3], -43.7% (inactive); in [5], 21.2% (inactive); in [10] it was 51.9% (active); in test [11] it was 23% (inactive); in test [12] it was 44.9% (inactive). The inhibition of aggregation in test [2] was 76.3% (active). Moreover, the figures for the nuclei count in test [2] and in [3] were 102% and 123%, respectively. The values for the z-score in test [4] (setting [14]), in test [4] (setting [15]) and in test [4] (setting [16]) were -1.02, 0.954 and -0.997, respectively. In addition, the fluorescence slope in test [6] was -0.468 (inactive). For the same molecule, the NADPH fluorescence slope in test [7] is -6.5e-07 (inactive). In addition, in test [13], the slope is 0.00588 (inactive). In test [9], the outcome was inactive.
